About 7,900 targets were measured; listed, in parts, are those with a hit and a random draw of the rest. About 0.6% of all pairs of compound and target were hits. A number with no mark means an inactive call.
Experiments:
Assay in all cases: log2 fold change, soluble protein after heating vs DMSO (PISA); higher = thermal stabilisation; K562 cells, 10 uM, 30 min; active = over 0.2 and 3.5 SD of the protein, either way, in both replicates (recomputed)
IRAK-1-4 Inhibitor I = compound: C1COCCN1CCN2C3=CC=CC=C3N=C2NC(=O)C4=CC(=CC=C4)[N+](=O)[O-] [IRAK-1-4 Inhibitor I]
How it was run: (§1)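 K562 cells at 2×10^6 cells/mL were given 10 μM compound for 30 min. Aliquots then went through 3 min of heating across 48°C-58°C, were pooled, and were extracted in PBS with 0.5% NP-40 at 4°C, and the supernatant after 21,000xg for 90 min was quantified by TMTpro 16plex LC-MS/MS with channel sums equalised. Thermal stability relative to control samples, from duplicates, is given as log2 fold change.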

ibrutinib = compound: C=CC(=O)N1CCC[C@@H](n2nc(-c3ccc(Oc4ccccc4)cc3)c3c(N)ncnc32)C1 [ibrutinib]
How it was run: as §1

[1] = compound: CC(=O)c1cnc2ccc(-c3cc(Cl)c(O)c(Cl)c3)nc2c1N[C@H]1CC[C@H](CN(C)C)CC1
How it was run: as §1

ralimetinib = compound: CC(C)(C)Cn1c(N)nc2ccc(-c3[nH]c(C(C)(C)C)nc3-c3ccc(F)cc3)nc21 [ralimetinib]
How it was run: as §1

[2] = compound: CC(C)(O)CC(=O)NCCn1ccc2ncnc(Nc3ccc(Oc4cccc(C(F)(F)F)c4)c(Cl)c3)c21
How it was run: as §1

[3] = compound: CC(C)C1=C2N=C(C=C(N2N=C1)NCC3=CC=CC=C3)NCCCCCCN
How it was run: as §1

[4] = compound: CC(C)C[C@@H](C=O)NC(=O)[C@H](CC(C)C)NC(=O)[C@H](CC(C)C)NC(=O)OCc1ccccc1
How it was run: as §1

pinometostat = compound: CC(C)N(C[C@H]1O[C@@H](n2cnc3c(N)ncnc32)[C@H](O)[C@@H]1O)[C@H]1C[C@@H](CCc2nc3cc(C(C)(C)C)ccc3[nH]2)C1 [pinometostat]
How it was run: as §1

[5] = compound: CC1=C(C(CC(=O)N1)C2=CC=C(C=C2)C(F)(F)F)C(=O)NC3=C(C=C4C(=C3)C=NN4)F
How it was run: as §1

[6] = compound: CC1=C(C2=C(C=C1)C(=O)C3=CC=CC=C3N2CCCN)C
How it was run: as §1

[7] = compound: CC1=C(C=C(C=C1)NC(=O)C2=CC(=CC=C2)C(C)(C)C#N)NC3=CC4=C(C=C3)N=CN(C4=O)C
How it was run: as §1

[8] = compound: CC1=C(C=C(C=C1)NC(=O)C2=CC(=CC=C2)N(C)C)NC(=O)C3=CC=C(C=C3)O
How it was run: as §1

[9] = compound: CC1=CC=C(C=C1)SC2=C3C=C(SC3=CN=C2)C(=O)N
How it was run: as §1

[10] = compound: CC1=NC(=CC=C1)C2=C(N=C(N2)C(C)(C)C)C3=CC4=NC=CN=C4C=C3
How it was run: as §1

Nexturastat A = compound: CCCCN(Cc1ccc(C(=O)NO)cc1)C(=O)Nc1ccccc1 [Nexturastat A]
How it was run: as §1

vemurafenib = compound: CCCS(=O)(=O)Nc1ccc(F)c(C(=O)c2c[nH]c3ncc(-c4ccc(Cl)cc4)cc23)c1F [vemurafenib]
How it was run: as §1

[11] = compound: CCCS(=O)(=O)Nc1ccc(F)c(C(=O)c2c[nH]c3ncc(Cl)cc23)c1F
How it was run: as §1

[12] = compound: CCCc1cc(C)[nH]c(=O)c1CNC(=O)c1cc(-c2ccnc(N3CCN(C)CC3)c2)cc2c1cnn2C(C)C
How it was run: as §1

givinostat = compound: CCN(CC)Cc1ccc2cc(COC(=O)Nc3ccc(C(=O)NO)cc3)ccc2c1 [givinostat]
How it was run: as §1

barasertib = compound: CCN(CCCOc1ccc2c(Nc3cc(CC(=O)Nc4cccc(F)c4)[nH]n3)ncnc2c1)CCOP(=O)(O)O [barasertib]
How it was run: as §1

Chain of UniProt Q9Y2I1 (Q9Y2I1 whole entry, looked up): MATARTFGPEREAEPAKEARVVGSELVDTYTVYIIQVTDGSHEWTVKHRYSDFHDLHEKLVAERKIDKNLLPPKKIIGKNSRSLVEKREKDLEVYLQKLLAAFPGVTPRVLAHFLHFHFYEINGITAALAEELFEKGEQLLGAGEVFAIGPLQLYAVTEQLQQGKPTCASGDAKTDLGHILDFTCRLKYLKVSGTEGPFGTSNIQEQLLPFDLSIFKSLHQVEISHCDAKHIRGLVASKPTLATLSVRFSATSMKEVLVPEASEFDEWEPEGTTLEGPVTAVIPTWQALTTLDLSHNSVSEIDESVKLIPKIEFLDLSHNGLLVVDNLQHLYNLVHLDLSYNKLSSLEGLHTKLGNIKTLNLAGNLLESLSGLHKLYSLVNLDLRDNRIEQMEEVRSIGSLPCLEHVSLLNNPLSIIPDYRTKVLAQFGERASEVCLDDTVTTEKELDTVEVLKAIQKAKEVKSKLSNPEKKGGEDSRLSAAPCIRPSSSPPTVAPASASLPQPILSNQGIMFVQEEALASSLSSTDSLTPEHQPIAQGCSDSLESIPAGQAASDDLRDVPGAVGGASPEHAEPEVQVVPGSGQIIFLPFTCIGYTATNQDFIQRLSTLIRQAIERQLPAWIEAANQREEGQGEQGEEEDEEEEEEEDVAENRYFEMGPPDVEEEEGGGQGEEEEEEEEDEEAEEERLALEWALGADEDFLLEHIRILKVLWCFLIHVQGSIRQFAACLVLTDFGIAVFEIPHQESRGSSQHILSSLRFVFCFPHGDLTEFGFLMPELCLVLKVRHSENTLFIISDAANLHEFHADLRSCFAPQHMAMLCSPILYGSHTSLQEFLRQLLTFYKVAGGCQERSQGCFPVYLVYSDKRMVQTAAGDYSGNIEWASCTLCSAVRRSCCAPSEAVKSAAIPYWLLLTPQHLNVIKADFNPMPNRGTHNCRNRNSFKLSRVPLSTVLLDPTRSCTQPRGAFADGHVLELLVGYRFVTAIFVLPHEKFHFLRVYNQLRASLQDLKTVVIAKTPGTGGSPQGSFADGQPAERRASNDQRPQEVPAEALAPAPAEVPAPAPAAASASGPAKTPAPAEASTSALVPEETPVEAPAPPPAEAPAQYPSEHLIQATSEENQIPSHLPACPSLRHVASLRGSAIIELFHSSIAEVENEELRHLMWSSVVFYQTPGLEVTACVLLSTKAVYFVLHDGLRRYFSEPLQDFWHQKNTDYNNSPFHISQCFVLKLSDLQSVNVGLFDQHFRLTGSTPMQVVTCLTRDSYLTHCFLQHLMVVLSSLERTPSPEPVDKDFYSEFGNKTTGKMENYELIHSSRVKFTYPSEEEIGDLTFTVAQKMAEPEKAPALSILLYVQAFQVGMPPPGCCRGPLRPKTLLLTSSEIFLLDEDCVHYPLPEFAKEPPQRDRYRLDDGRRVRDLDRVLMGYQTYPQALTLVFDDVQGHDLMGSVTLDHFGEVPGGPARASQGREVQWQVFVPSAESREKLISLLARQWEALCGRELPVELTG
Chain of UniProt P55786 (P55786 whole entry, looked up): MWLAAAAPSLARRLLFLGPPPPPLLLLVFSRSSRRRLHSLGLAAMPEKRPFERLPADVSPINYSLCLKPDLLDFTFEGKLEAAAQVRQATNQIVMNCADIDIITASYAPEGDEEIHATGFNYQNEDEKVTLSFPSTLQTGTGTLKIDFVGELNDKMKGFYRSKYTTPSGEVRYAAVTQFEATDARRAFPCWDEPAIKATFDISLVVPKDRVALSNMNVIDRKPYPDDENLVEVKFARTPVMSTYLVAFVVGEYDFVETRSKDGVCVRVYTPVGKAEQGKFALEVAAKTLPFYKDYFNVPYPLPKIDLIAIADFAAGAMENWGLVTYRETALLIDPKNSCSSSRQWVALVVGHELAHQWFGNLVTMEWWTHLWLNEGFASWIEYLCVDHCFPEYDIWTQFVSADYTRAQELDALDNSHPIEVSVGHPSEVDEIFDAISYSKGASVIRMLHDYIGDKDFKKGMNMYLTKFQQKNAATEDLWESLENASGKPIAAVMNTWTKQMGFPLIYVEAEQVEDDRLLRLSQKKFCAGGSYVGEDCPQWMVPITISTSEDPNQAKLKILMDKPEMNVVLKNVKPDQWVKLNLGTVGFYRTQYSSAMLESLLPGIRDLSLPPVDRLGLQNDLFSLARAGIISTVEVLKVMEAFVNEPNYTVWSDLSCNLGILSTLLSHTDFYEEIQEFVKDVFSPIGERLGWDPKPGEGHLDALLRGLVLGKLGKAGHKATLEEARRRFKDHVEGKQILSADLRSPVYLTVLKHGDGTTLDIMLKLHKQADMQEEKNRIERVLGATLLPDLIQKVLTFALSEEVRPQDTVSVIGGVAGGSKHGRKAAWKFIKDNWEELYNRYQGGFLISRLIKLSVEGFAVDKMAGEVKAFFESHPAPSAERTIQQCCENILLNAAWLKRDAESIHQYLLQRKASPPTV
Chain of UniProt P17568 (P17568 whole entry, looked up): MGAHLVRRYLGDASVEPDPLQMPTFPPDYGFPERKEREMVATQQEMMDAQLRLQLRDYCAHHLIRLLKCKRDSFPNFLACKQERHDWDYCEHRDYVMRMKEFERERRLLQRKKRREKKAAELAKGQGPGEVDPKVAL
Chain of UniProt Q9Y314 (Q9Y314 whole entry, looked up): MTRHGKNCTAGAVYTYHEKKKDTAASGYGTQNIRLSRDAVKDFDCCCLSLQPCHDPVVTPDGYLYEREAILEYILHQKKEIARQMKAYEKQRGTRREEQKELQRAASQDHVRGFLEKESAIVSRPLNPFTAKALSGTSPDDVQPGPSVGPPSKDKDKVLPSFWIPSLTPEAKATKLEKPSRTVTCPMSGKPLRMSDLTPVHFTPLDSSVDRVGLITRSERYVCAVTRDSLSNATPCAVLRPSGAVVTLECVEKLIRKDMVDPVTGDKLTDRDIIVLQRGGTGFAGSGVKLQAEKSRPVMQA
Chain of UniProt Q9ULX3 (Q9ULX3 whole entry, looked up): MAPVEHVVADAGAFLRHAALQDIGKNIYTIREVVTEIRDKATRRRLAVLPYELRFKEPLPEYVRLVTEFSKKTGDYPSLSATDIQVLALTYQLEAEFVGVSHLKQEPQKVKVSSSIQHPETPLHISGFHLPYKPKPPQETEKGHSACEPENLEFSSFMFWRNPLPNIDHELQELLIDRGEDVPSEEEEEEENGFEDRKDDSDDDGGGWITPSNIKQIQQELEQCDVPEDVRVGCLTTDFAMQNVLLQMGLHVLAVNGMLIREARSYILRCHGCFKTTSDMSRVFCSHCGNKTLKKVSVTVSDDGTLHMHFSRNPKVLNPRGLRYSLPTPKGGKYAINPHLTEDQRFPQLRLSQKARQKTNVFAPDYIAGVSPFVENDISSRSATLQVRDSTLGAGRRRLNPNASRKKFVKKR
Chain of UniProt Q8NCE2 (Q8NCE2 whole entry, looked up): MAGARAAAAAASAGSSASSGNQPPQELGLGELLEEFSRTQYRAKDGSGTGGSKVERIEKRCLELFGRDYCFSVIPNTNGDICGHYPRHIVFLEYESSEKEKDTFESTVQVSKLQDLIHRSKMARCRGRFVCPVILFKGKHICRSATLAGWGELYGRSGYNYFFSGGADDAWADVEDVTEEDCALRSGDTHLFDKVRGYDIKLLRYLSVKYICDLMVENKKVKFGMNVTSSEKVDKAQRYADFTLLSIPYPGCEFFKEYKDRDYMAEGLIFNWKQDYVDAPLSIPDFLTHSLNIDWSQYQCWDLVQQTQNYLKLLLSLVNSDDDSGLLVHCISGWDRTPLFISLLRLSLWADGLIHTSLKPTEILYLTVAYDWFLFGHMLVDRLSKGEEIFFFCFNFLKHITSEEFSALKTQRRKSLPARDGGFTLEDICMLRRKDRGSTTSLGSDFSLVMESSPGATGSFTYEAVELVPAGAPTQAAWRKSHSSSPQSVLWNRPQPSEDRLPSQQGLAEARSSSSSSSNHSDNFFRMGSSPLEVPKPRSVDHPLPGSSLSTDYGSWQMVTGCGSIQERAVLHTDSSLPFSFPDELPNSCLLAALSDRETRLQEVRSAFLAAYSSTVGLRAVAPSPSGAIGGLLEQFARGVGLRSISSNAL
Chain of UniProt P15559 (P15559 whole entry, looked up): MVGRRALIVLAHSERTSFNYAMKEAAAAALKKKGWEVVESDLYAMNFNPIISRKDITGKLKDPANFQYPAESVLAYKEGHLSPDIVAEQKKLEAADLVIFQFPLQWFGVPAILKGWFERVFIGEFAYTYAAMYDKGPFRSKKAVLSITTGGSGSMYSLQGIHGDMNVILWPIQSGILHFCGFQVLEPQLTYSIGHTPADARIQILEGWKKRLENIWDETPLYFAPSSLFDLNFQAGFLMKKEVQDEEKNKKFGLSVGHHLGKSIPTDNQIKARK
Chain of UniProt P49116 (P49116 whole entry, looked up): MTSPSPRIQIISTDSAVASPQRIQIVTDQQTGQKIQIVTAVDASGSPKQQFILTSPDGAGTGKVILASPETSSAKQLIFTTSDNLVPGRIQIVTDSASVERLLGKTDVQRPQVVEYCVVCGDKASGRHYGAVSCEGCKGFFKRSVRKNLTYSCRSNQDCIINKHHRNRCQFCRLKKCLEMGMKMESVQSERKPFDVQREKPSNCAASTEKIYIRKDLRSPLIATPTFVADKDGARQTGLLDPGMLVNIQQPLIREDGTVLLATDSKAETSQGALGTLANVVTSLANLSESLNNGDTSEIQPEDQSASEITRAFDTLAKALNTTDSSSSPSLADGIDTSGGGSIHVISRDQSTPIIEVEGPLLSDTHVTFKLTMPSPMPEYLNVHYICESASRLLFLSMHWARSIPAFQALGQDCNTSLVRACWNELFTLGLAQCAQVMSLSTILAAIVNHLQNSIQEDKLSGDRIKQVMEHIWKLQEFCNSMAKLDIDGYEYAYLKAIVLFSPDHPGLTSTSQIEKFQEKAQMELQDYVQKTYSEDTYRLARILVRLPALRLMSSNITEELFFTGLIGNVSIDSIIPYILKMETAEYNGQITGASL
Chain of UniProt P84157 (P84157 whole entry, looked up): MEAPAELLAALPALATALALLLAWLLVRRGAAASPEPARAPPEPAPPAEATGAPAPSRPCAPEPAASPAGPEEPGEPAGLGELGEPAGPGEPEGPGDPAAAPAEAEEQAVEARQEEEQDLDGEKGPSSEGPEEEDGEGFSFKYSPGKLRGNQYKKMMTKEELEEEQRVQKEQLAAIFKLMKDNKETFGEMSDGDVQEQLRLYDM

Target | log2 fold change (IRAK-1-4 Inhibitor I) | log2 fold change (ibrutinib) | log2 fold change [1] | log2 fold change (ralimetinib) | log2 fold change [2] | log2 fold change [3] | log2 fold change [4] | log2 fold change (pinometostat) | log2 fold change [5] | log2 fold change [6] | log2 fold change [7] | log2 fold change [8] | log2 fold change [9] | log2 fold change [10] | log2 fold change (Nexturastat A) | log2 fold change (vemurafenib) | log2 fold change [11] | log2 fold change [12] | log2 fold change (givinostat) | log2 fold change (barasertib)
NDUFB10 (UniProt O96000) | 0.015 | 0.009 | -0.001 | -0.057 | -0.018 | -0.11 | 0.023 | -0.018 | 0 | 0.009 | -0.093 | -0.008 | 0.001 | 0.05 | -0.002 | -0.019 | 0 | -0.126 | -0.023 | 0.02
NOSIP (UniProt Q9Y314) | -0.401 | -0.032 | -0.033 | -0.065 | -0.135 | -0.106 | -0.039 | 0.085 | -0.143 | 0.186 | 0.02 | -0.2 | 0.032 | 0.012 | 0.149 | 0.247 | 0.168 | 0.047 | 0.14 | 0.197
NOB1 (UniProt Q9ULX3) | -0.062 | -0.025 | -0.083 | 0.288 (active) | -0.033 | -0.15 | 0.053 | 0.068 | 0.047 | -0.031 | 0.039 | 0.047 | 0.012 | 0.027 | 0.034 | 0.055 | 0.031 | 0.182 | 0.055 | 0.041
OXR1 (UniProt Q8N573) | 0.048 | 0.016 | -0.002 | -0.019 | -0.035 | -0.077 | -0.004 | 0.023 | -0.008 | 0.009 | 0.005 | -0.003 | 0.005 | 0.052 | -0.025 | 0.023 | -0.013 | -0.062 | 0.012 | 0.027
MTOR (UniProt P42345) | -0.029 | -0.03 | 0.183 | 0.011 | -0.084 | -0.288 (active) | -0.002 | 0.046 | -0.044 | 0.014 | -0.033 | -0.05 | 0.02 | -0.006 | 0.009 | 0.024 | 0.071 | 0.008 | 0.038 | 0.059
NR2C2 isoform 2 (UniProt P49116) | 0.004 | 0.022 | -0.062 | -0.064 | -0.048 | -0.004 | 0.058 | 0.014 | 0.045 | -0.215 | -0.017 | 0.029 | 0.114 | -0.034 | -0.23 (active) | -0.023 | 0.03 | 0.04 | -0.073 | 0.028
MRPS21 (UniProt P82921) | -0.143 | 0.029 | 0.172 | -0.038 | -0.069 | 0.063 | 0.063 | 0.052 | -0.091 | -0.207 | 0.015 | -0.059 | 0.215 | 0.107 | 0.093 | 0.079 | 0.132 | -0.018 | -0.016 | -0.156
NRDC isoform 2 (UniProt O43847) | 0.003 | -0.033 | -0.026 | 0.011 | -0.04 | 0.053 | 0.029 | 0.015 | 0 | 0.037 | 0.001 | -0.053 | 0.01 | 0.03 | 0 | 0.047 | 0.051 | 0.021 | 0.017 | 0.037
NISCH (UniProt Q9Y2I1) | 0.053 | 0 | -0.037 | 0.02 | 0.007 | -0.429 | 0.028 | 0.047 | 0.018 | 0.004 | 0.009 | -0.07 | -0.054 | -0.018 | 0.094 | 0.055 | 0.116 | -0.077 | 0.032 | 0.075
MRPS2 (UniProt Q9Y399) | -0.043 | 0.109 | -0.011 | -0.02 | -0.035 | -0.03 | 0.08 | 0.002 | 0.002 | -0.079 | 0.075 | -0.049 | -0.018 | 0.029 | 0.049 | 0.126 | 0.041 | -0.084 | -0.044 | -0.031
MRPS31 (UniProt Q92665) | -0.057 | 0.014 | -0.073 | -0.005 | -0.032 | -0.086 | 0.057 | 0.034 | 0.026 | -0.14 | -0.015 | -0.012 | -0.041 | -0.017 | 0.111 | -0.041 | 0.054 | -0.012 | 0.009 | -0.007
MTMR14 (UniProt Q8NCE2) | 0.027 | -0.069 | -0.015 | 0.004 | 0.028 | -0.04 | -0.004 | -0.041 | 0.06 | -0.029 | -0.009 | -0.048 | -0.004 | 0.02 | 0.028 | -0.02 | 0.071 | -0.016 | 0.061 | 0.019
MXRA7 (UniProt P84157) | 0.098 | 0.048 | -0.064 | -0.012 | 0.116 | 0.075 | -0.083 | -0.049 | -0.011 | -0.045 | -0.181 | -0.015 | 0.038 | 0.011 | -0.002 | 0.041 | -0.032 | -0.078 | 0.011 | 0.048
NQO1 (UniProt P15559) | 0.001 | -0.053 | 0.044 | 0.001 | -0.029 | -0.035 | -0.045 | -0.02 | -0.038 | -0.01 | 0.075 | -0.023 | 0.032 | 0.025 | -0.049 | 0.027 | -0.007 | 0.039 | -0.01 | 0.036
NDUFB7 (UniProt P17568) | 0.012 | 0.008 | 0.007 | 0.079 | -0.034 | -0.002 | -0.055 | -0.017 | 0.014 | 0.004 | 0.037 | -0.006 | 0.063 | 0.027 | 0.023 | 0.018 | -0.014 | -0.124 | -0.367 (active) | -0.012
NPEPPS (UniProt P55786) | 0.039 | 0 | -0.013 | 0.021 | -0.117 | 0.254 (active) | -0.035 | -0.026 | -0.01 | 0.045 | 0.079 | -0.012 | -0.004 | 0.018 | -0.017 | -0.022 | 0.003 | 0.009 | -0.02 | 0.008
